Screening data: PubChem BioAssay, several laboratories
Sampled rows, rich in hits. Any-hit rate of the full collection: about 5.4%.
A3A deaminase: APOBEC3A ssDNA deaminase inhibitors, primary screen, selectivity assay for APOBEC3G inhibitor project, biochemical, FAM/TAMRA oligo cleavage fluorescence; recombinant A3A, FAM/TAMRA ssDNA deamination fluorescence; inhibition, % at 20 µM; hit rate 0.41% among 330,000; AID 493011, 2011;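 active = at least 40% inhibition at 20 µM here, with at most 30% in a related deaminase screen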;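 also: plate controls were A3A with DMSO for no effect and wells lacking A3A enzyme for full effect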
A3G deaminase: APOBEC3G DNA deaminase inhibitors, primary screen, biochemical, fluorescence, single-stranded DNA substrate, uHTS; DNA dC->dU-editing enzyme APOBEC-3G (Homo sapiens), Q9HC16; recombinant A3G, ssDNA deamination FAM/TAMRA fluorescence; inhibition, % at 20 µM; hit rate 0.28% among 330,000; AID 493012, 2011;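 active = inhibition of at least 40% at 20 µM, with no more than 30% in the related APOBEC3A deaminase screen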;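 also: plate controls were DMSO wells with A3G for no effect and wells lacking A3G enzyme for full effect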
Target sequence (Q9HC16 whole entry, looked up): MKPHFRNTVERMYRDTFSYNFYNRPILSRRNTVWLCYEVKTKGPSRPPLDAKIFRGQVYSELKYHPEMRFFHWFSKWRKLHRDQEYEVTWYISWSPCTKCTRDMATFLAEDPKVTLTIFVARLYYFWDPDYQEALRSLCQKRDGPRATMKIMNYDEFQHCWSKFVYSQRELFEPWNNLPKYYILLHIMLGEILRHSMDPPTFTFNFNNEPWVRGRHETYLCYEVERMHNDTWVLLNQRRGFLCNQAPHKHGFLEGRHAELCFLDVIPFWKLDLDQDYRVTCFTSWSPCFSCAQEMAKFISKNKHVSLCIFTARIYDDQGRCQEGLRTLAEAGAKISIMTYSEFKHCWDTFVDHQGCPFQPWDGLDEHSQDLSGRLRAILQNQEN
aDG glyco act: activators of alpha-DG glycosylation, primary screen, uHTS, Pro5-aDG cells, AlphaScreen; alpha-DG glycosylation AlphaScreen (IIH6); 0% Pro5, 100% B10-LARGE cell signal; activation, % at 10 µM; hit rate 0.22% among 360,000;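 active = activation of at least 8% versus controls, or a plate z-score of at least 8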;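 also: Pro5 are CHO cells carrying HIG-tagged alpha-DG that lacks glycosylation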
PHOSPHO1 inh: PubChem AID 1565. Phosphoethanolamine/phosphocholine phosphatase (Homo sapiens), Q8TCT1. recombinant PHOSPHO1, absorbance phosphatase assay. inhibition, % at 13.3 µM. hit rate 1.1% among 290,000; in the data active = inhibition above about 60%
ALR inh: inhibitors of human ALR sulfhydryl oxidase, primary screen, biochemical, H2O2 detection, HRP-luminol luminescence, single point | inhibition, % (concentration not given with the values) | hit rate 3.8% among 290,000 | FAD-linked sulfhydryl oxidase ALR (Homo sapiens), P55789 | purified ALR, DTT oxidation;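 active = mean replicate inhibition above about 79%, with every replicate also reaching it, limit read from the data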
Target sequence (P55789 whole entry, looked up): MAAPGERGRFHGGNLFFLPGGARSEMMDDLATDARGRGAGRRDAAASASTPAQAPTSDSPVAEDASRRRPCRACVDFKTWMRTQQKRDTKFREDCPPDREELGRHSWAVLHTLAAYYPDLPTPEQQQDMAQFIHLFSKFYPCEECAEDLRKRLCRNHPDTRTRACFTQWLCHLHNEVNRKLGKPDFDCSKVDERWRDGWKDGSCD
rCAG binder: binders of r(CAG) RNA repeats, primary screen, biochemical, fluorescence; r(CAG) RNA repeat, TO-PRO-1 dye displacement fluorescence; inhibition, % at 3 µM; hit rate 1.3% among 370,000;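 active = inhibition above the plate cutoff, the mean of all test compounds on that plate plus 3 SD, cut at about 35% in these data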;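 also: 0% = DMSO alone and 100% = 100 µM mitoxantrone as full dye displacement; higher means more dye released from RNA so lower well fluorescence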
Active calls of the source: *; nt = not tested or not shown.

SMILES	A3A deaminase	A3G deaminase	aDG glyco act	PHOSPHO1 inh	ALR inh	rCAG binder
O=C(Nc1ccccc1)C1Cc2ccccc2CN1C(=O)c1ccco1 (configuration not stated)	-1.8	-6.0	-0.1	32.6	97.3*	12.3
CC(C)c1nc(SCC(=O)Nc2nc3c(s2)CCCC3)c2ccccc2n1	-2.3	-5.7	0.1	17.6	98.3*	3.2
CC(c1ccccc1)N1C(=O)c2ccc(C(=O)NCc3cccnc3)cc2C1=O (configuration not stated)	-1.0	-11.3	-0.1	37.6	1.9	-6.8
COC(=O)C1CN(Cc2cn(CCOC(C)=O)nn2)CCS(=O)(=O)N1Cc1ccccc1 (configuration not stated)	nt	nt	nt	nt	nt	1.4
Cc1ccccc1-n1c(=O)/c(=C\c2ccco2)s/c1=C(/C#N)C(=O)Nc1ccccc1	0.9	-4.6	-0.3	83.3*	3.8	12.8
Cc1ccc(C(C[N+](=O)[O-])c2c(-c3ccccc3O)[nH][nH]c2=O)cc1 (configuration not stated)	1.1	-3.0	-0.3	-13.2	86.0*	15.7
CC(C)c1nc(=S)n(-c2ccccc2)[nH]1	-6.5	31.0	0.1	-23.1	89.5*	1.7
CC(=O)N/N=C/c1c(C)[nH]n(-c2ccccc2)c1=O	-1.9	-6.1	0.2	-7.3	2.7	2.0
COc1ccccc1N1CCN(/N=C/c2ccc(C(=O)O)cc2)CC1	-2.8	-6.1	-0.2	39.4	-55.0	0.4
O=C(NCc1cccnc1)c1sc2ccccc2c1Cl	5.8	-3.0	0.2	39.9	-4.1	1.3
Cc1nc(SCc2ccc(Cl)c(Cl)c2)ncc1C(=O)O	-3.4	-4.5	0.4	51.8	97.2*	8.0
O=C(NNS(=O)(=O)c1ccc(F)cc1)c1cc2ccccc2cc1O	-6.2	-14.5	-0.1	32.5	98.4*	21.2
CC(=O)c1[nH]c(C)c(C(=O)N2CCCC(Nc3cccc(F)c3)C2)c1C (configuration not stated)	-0.3	2.6	0.0	12.1	75.3*	-2.9
OC[C@@H]1CN(Cc2ccc(F)cc2)C[C@H](n2cnc3c(NCc4ccc(F)cc4)ncnc32)O1	nt	nt	-0.2	nt	nt	0.4
CCCCCCCCS(=O)c1sc2nc(C)cc(C)c2c1N (configuration not stated)	-6.0	-5.8	-0.1	94.1*	8.2	6.3
C=CC[C@@H]1NN2C(=O)[C@@H](C)[C@@H]3c4ccccc4C=NN3[C@@H]2c2ccccc21	nt	nt	nt	nt	nt	9.8
Cc1cccc(Nc2nc(CC(=O)O)cs2)c1	0.6	-3.8	-0.1	15.9	30.2	6.1
Nn1cc(-c2ccccc2)nc1SCC(=O)NCCN1C(=O)CSC1=O	-3.6	-6.3	-0.1	81.6*	-0.3	7.0
Cc1ccccc1CSCC(=O)N1CCN(c2ccccc2)CC1	-2.2	-4.1	0.0	-16.1	98.5*	-6.7
COc1ccccc1N1CCN(/N=C/c2cccc(OC)c2O)CC1	-1.5	-6.7	-0.3	32.3	92.8*	-2.0
CCN1/C(=C2\SC(=S)N(Cc3ccccc3)C2=O)Sc2ccccc21	4.0	-4.2	-0.1	-1.3	nt	2.1
Cc1ccc(-c2csc(Nc3ccccc3)[n+]2CCc2ccccc2)cc1	2.4	16.8	0.0	1.4	-3.4	-0.4
CC(C)COc1ccc(C(=O)OCCN2CCOCC2)c(O)c1	-3.5	-7.7	1.1	15.5	7.1	-7.5
c1ccc2c(c1)OCCc1c-2[nH]c2ccccc12	-3.0	-6.8	-0.1	17.9	95.7*	5.4
CCCC(=O)N1CCCC1(C)C(=O)Nc1ccc2c(c1)CCN2C(C)=O (configuration not stated)	nt	nt	-0.2	nt	nt	2.4
SMILES	A3A deaminase	A3G deaminase	aDG glyco act	PHOSPHO1 inh	ALR inh	rCAG binder
CSc1ccc(CNc2ccccc2)cc1	-3.1	-4.2	nt	-15.0	89.9*	nt
CCCc1[nH]nc2c1C(c1ccccc1OC)C(C#N)=C(N)O2 (configuration not stated)	-2.7	-2.2	-0.4	12.6	42.4	0.5
CCC1=C/C(=C/c2sc3ccccc3[n+]2CC)CC(C)(C)C1	20.7	15.3	nt	-3.0	-0.9	0.3
COc1cc(/C(C)=N\NC(=O)CSc2nc3ccccc3n2C)ccc1O	-0.8	-3.5	0.9	23.9	98.5*	-0.7
Cc1nnc(SCC(=O)Nc2ccc3c(c2)OCO3)n(N)c1=O	0.5	-6.6	-0.5	28.3	94.5*	-0.8
COC(=O)C[C@@H]1CC[C@H]2[C@@H](COc3ccc(NC(=O)NC(C)C)cc3C(=O)N2C)O1	nt	nt	nt	nt	nt	0.5
O=C(O)CSc1nnc(SCc2cccc3ccccc23)s1	2.4	-7.2	-0.1	-3.2	98.3*	20.5
O=C(O)c1cccc(Nc2nc(Nc3ccccc3)nc(N3CCCC3)n2)c1	-0.4	7.7	0.7	0.6	94.5*	14.2
COC(=O)C[C@@H]1CC[C@H]2[C@@H](COc3ccc(NC(=O)Nc4ccccc4Cl)cc3C(=O)N2C)O1	nt	nt	nt	nt	nt	3.2
CCOc1ccc(C2C(C#N)=C(N)SC(N)=C2C#N)c(OCC)c1	-3.0	-8.1	0.0	5.7	10.0	15.8
COC(=O)[C@]12C[C@H](CC(=O)NCc3ccc(OC)c(OC)c3)C(=O)N(CCc3ccc(OC)c(OC)c3)C1=C[C@H](C1CCCC1)O[C@@H]2C	nt	nt	nt	nt	nt	3.3
c1csc(-c2nn3c(C4COc5ccccc5O4)nnc3s2)c1 (configuration not stated)	0.9	9.3	0.0	69.3*	-3.6	nt
Cc1cc2c(c(=O)o1)[C@@]1(C(=O)Nc3ccccc31)C1=C(CCCC1=O)O2	nt	nt	nt	nt	nt	1.1
CC(C)(C)C(=O)Cn1c(=N)n(Cc2ccccc2)c2ccccc21	2.0	1.2	-0.1	-10.8	2.0	3.6
CC(C)(C)c1nnc2sc(SCC(=O)c3cccs3)nn2c1=O	-5.7	-4.0	-0.2	58.4	98.3*	11.0
CCN(Cc1ccncc1)C(=O)c1cc(Br)cc(Br)c1O	-1.7	-4.2	0.0	5.8	94.1*	2.0
O=C1/C(=C\c2ccc(-c3ccccc3Cl)o2)SC(=S)N1CC1CCCO1 (configuration not stated)	-0.2	-0.5	-0.5	81.3*	-1.9	4.9
O=C(O)COc1ccccc1/C=N/NC(=O)CSc1nnc(SCc2cccc3ccccc23)s1	3.0	-5.5	-0.2	27.4	96.7*	7.2
